Measurements published in article PMC12864922, “TDP-43 directly inhibits mRNA accumulation in neurites through modulation of mRNA stability”.
The full ranking holds about 9,900 sequences; the median of “r (bound/input frequency ratio)” is about 0.7, and the highest 2% start at about 6.5. This is one part of a sample in which the highest values are shown more often than they occur.

B1: ENSMUSG00000034801.154|Sos2|134:138;197:201;231:235 (ssRNA)
RNA: GGGAGUUCUACAGUCCGACGAUCGCUUCGAUAUCCGCAUGCUAUUGUUUGGUUUUUACAUCUAGGAGACUUAGGAAUAAUACCCACUGUUCUUAAACUCUUUGAGACCAUGUCUUAAAUGUCAGUAUUUGCUGCUGAAGACAAAAACGGAAAAUAGAAUGAAAUAAUAGAAUGCACACACAUUAUUAUUUUGUUAAAAUUAUAAACAGUUCUACAUAACCUGAUUAUAGAAGAAGGGCAACACAUCAUUAAGAUGUGCCUUUUGUUUUGCAGUCAUACGUGUUUAGCUAAUCAUUGUUUAGCUCUCUUGCGGUCGCACUAGUGUGGAAUUCUCGGGUGUCAAGG
B2: ENSMUSG00000028439.239|Fam219a|33:39;67:71;117:126;145:149 (ssRNA)
RNA: GGGAGUUCUACAGUCCGACGAUCGCUUCGAUAUCCGCAUGCUAUCACAGGAGUUUCUGCAAAAGACUAUGACAUCACACACACUGUGGUCUCACGAGGUACCUGGAGGUCAUACUGCACGGACAUGGGAAGUACGUGAAGAUUUAUUUCGGGAAAAGUGCACACACACAAGCUGUACUGGGUGUCAUCAUACCUGUUGCUUCUGCUGCUGGUCUGGUCUGAGGGAGGAAAGCUGAGGCUGUAGCUCAGUGAGAUGGUGGCUCUCCCAUGGCUGAAGACAAGUGCAAGCAGAGAGAGCCUCAGGCUCUUGCGGUCGCACUAGUGUGGAAUUCUCGGGUGUCAAGG
B3: ENSMUSG00000031028.61|Tub|157:169;187:191 (ssRNA)
RNA: GGGAGUUCUACAGUCCGACGAUCGCUUCGAUAUCCGCAUGCUAUCAGUCCCCUGCUGCAGUGGUGUUAUCACACCGGAAAGCCUCUUCACCUGGAGGUACAGAGGGAGAGGAAGCACAAGCCUGGCUGCUGUGGCUCAGCCAUCCACUCAGCCUACGAGUCAGAGACAGUGGGUGUCCCGGGAAGCAGGGGUACAGUGACACACACACAUACUACAGGGCACUCAAGCUCAUACUAGAAAAAGCUCUGGUGGUCAGCAGAAAGCACUCCCACUUCAAAAGGGCCCAUUAGGCCCAAAGGGGGUCUCUUGCGGUCGCACUAGUGUGGAAUUCUCGGGUGUCAAGG
B4: ENSMUSG00000032194.9|Kank2 (ssRNA)
RNA: GGGAGUUCUACAGUCCGACGAUCGCUUCGAUAUCCGCAUGCUAGAGUGAAUACAGGGAGGAGCCAGUGAGUCCCCCAGGACCCACCAGCCACAAGCCACGCAUCAAACCGUCCCUCCUCCAUCCCUCUGUCCCAUUCUGCCUCGGCAUUCCUCAGCCCCUGAACUUCCCUGAGGGAGCCCUGACAUCUACCAGGCUCAAGCUCCUGGAAGCCUUUCCCAGCACCCUGGGUUCAAAGCCAGAAAGCCAAGCUACAUUCUCCUCCCAGUUGGCACCAGUUGACAACGCCUUGGGUGUGGGUUUCUCUCUUGCGGUCGCACUAGUGUGGAAUUCUCGGGUGUCAAGG
B5: ENSMUSG00000061578.1396|Ksr2 (ssRNA)
RNA: GGGAGUUCUACAGUCCGACGAUCGCUUCGAUAUCCGCAUGCUAAAGUAUAUAUACCUAUAAAUGCUAUAUAUAUUAUAUAUGUGUAUAUACAUAAAGACUACUUCUUGUACAGCCCUCCACGGACCUCAGGCCCACUGUUUUCUCCAUGUCUGUCUGUACUGACUGUUGCAGAAUGAGCUGAUGUAUGAUCUUGAUUCUCCAUUUUCCUUCUGGACCACAUGUCUCUUCCUUUUCCUUUUUAGAUCUGUCUUGCUCUCUGUCUCUCUCACUCAUUGCCAACAUGUUGCUGGGAAAGAAUAUUUCUCUUGCGGUCGCACUAGUGUGGAAUUCUCGGGUGUCAAGG
B6: ENSMUSG00000043670.80|Diras1|67:72 (ssRNA)
RNA: GGGAGUUCUACAGUCCGACGAUCGCUUCGAUAUCCGCAUGCUACUGGCUAAGGAACUGCUCAUCCCAGUCAGGCCCAGAGAGGUUACCUUGCCUCUCCAUCUCUGUCCCACACACCCCAGCCAUGCCCACUGUCCCUGUCCCUCACAUUCUAUCACUGUGACCUCUGGGGAGUGCCCAUUGACCUCAUCUUCCUUCACUAAUAUCUUAUUUCUUUCACCUGAUCCUGUCCUUUCCCCGUGACCUCUGACCUGUGGCCUUCCCUGGGUCCAGAACACCCCUGUCCUCUCCUGUCUGCACACCAGCUCUUGCGGUCGCACUAGUGUGGAAUUCUCGGGUGUCAAGG
B7: ENSMUSG00000090935.729|Synj2bp (ssRNA)
RNA: GGGAGUUCUACAGUCCGACGAUCGCUUCGAUAUCCGCAUGCUAAUCAACCUCCAGUAACAUAUGUGGUUAGUAAGUGCUUCAGCUUGUGUAGCCAUUAAUAACCAAGUCAUAGGAUUGUGAAUCUAAAAUACUCCUGGGUAAAAUUUGUAUUAGAAUGGAAAAAAAAAUGAGGGUCAGAAAGGUGAGCUAACUUCAAGUUAGAUACUCCCCUCUAUUUUGGUCUCAAAUUUGUUUUAGUGUGUCCACAACAUGAAAACAUACAAAAACUAUAUUUUAAAAAUCAGUUUACUUUCAUCUUUUCUCUCUUGCGGUCGCACUAGUGUGGAAUUCUCGGGUGUCAAGG
B8: ENSMUSG00000022095.164|Fam160b2|44:48 (ssRNA)
RNA: GGGAGUUCUACAGUCCGACGAUCGCUUCGAUAUCCGCAUGCUAGGCUAGGCCGAGACACAAGCAGAUAGCUCUGGCAUUGUUCUUCCAUACUCCUCCAUGGCUGGGGCUGCUACCUCACCCGGCCUGAAUCUGUCUCAACCUGCAAGAGCACUCGGGCGGCGCCAGGCAUUACCUCACAACAGGCCUGCAGUUGUUGGCUUCCCUCCUGGGCAAGGAGGAGCAGGCCAGAGCCCCUUUUGCUUCCUUUUCCUGCCCAUGCCACCUCUCGAAGCCGGGCACAGGUUGCCAGGAGGUGACAUGAACUCUUGCGGUCGCACUAGUGUGGAAUUCUCGGGUGUCAAGG
B9: ENSMUSG00000004113.278|Cacna1b|87:91;151:155;229:260 (ssRNA)
RNA: GGGAGUUCUACAGUCCGACGAUCGCUUCGAUAUCCGCAUGCUAAAGUCAGGCCCCUGGCUUAGCACUAGAAAAAAUAAAACCUCAUGGCUGCUUUGCAAAGGGAAAACCCAUGCUCAGGAAGGUGUUCACACACCACAGAUAGCUGGGAGGCCACGAGAGAAAGGUUGCACACAGACAGGCAGGCACUCCUUGCACACGUCUCUCUGUUUUGAAACUUCUGAUGACUUCUUGGUGGCUUGUUGUCUUCUACCCCAUGUUUCUCACAGGAUCACACACACACACACACACACACACACACACACCUCUUGCGGUCGCACUAGUGUGGAAUUCUCGGGUGUCAAGG

biological target: TDP-43 (Homo sapiens, UniProt Q13148 1-414); assay: RNA Bind-n-Seq with designed 260-mer pool; 25 mM Tris-HCl, 150 mM KCl, 3 mM MgCl2, BSA (printed 500 mg/mL), 20 units/mL SUPERase IN; pH not stated; 500 nM RNA pool, 1 h, 4 C; TDP-43 5, 50, 500 nM; high values mean tight binding; conditions: protein: recombinant; tags: SBP (GST cleaved off with PreScission; pGEX-GST-SBP)
Method in brief: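 An in vitro-transcribed pool of 260-nt 3′ UTR oligos (500 nM) was incubated for 1 h at 4 °C with recombinant SBP-tagged TDP-43 at 5, 50 or 500 nM held on streptavidin beads. The buffer contained 25 mM Tris-HCl, 150 mM KCl, 3 mM MgCl2, BSA and SUPERase IN. Biotin-eluted bound RNA was sequenced, and binding, R, is each oligo's normalized read abundance in the bound sample over that in input.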

Sequence of TDP-43 (Q13148 whole entry): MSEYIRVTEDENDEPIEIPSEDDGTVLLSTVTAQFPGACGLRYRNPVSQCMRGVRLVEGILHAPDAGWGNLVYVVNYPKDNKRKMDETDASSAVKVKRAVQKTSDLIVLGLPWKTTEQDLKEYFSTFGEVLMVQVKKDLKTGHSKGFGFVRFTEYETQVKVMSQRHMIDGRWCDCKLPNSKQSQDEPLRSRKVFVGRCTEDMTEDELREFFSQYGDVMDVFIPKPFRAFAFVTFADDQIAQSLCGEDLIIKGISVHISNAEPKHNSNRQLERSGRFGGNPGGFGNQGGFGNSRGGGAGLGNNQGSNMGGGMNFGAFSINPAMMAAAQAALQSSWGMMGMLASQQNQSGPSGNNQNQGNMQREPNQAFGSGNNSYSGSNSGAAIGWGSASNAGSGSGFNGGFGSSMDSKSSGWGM

Row | Binder | binding signal
1 | B1 | 0.018 R (bound/input frequency ratio)
2 | B2 | 1.35 R (bound/input frequency ratio)
3 | B3 | 0.59 R (bound/input frequency ratio)
4 | B4 | 1.04 R (bound/input frequency ratio)
5 | B5 | 0.176 R (bound/input frequency ratio)
6 | B6 | 2.36 R (bound/input frequency ratio)
7 | B7 | 0.0597 R (bound/input frequency ratio)
8 | B8 | 0.529 R (bound/input frequency ratio)
9 | B9 | 1.82 R (bound/input frequency ratio)
